Pf growth 48h: P. falciparum growth inhibition at 48 hours (one generation). P. falciparum luciferase growth in erythrocytes, 48 h. Potency, µM (series often up to 28.7 µM), for the others: at the top dose activity change, negative = inhibition, hits mostly inhibitors. 310,000 tested, 5.9% active; also: potency is read from the fitted curve at half-maximal effect
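Cell-based growth assay: transgenic P. falciparum expressing firefly luciferase, cultured in red cells within RPMI 1640 containing 0.5% w/v Albumax, 24 mM bicarbonate and gentamycin. A drop in luciferase activity indicates inhibition.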
Lassa entry inh: inhibitors of Lassa virus binding or cell entry; AID 540256; Lassa virus pseudotype entry inhibition, cell reporter; Potency, µM (highest dose often 37.9 µM), for inactives: top-dose activity change, negative = inhibition, most hits filed as inhibitors; 300,000 tested, 1.2% active; calls by dose curve; tested in HEK293 cells; also: potency is read from the fitted curve at half-maximal effect; nearly all actives have a fitted effect of over 50% in size
HCV inh: inhibitors of hepatitis C virus infection; 340,000 tested, 3.4% active; Huh7.5.1 HCVcc-Cre infection, luciferase reporter, 44 h; AID 651820; Potency, µM (series often up to 41.8 µM), for inactives: at the top dose activity change, negative = inhibition, usual class: inhibitors; also: potency is read from the fitted curve at half-maximal effect
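Cells seeded at 1,000/well and cultured 4 h, then compounds added followed by HCVcc-Cre virus (~0.5 moi). After 44 h further culture, luciferase substrate was added, plates held 15 min at room temperature, and luminescence read for 15 sec.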
Marburg entry inh: inhibitors of Marburg virus binding or cell entry | Marburg virus pseudotyped entry inhibition, cell reporter | Potency, µM (highest dose often 37.8 µM), inactives show at the highest dose activity change, negative = inhibition, usual class: inhibitors | 300,000 tested, 1.8% active | AID 540276; calls by dose curve; tested in HEK293 cells; also: potency is read from the fitted curve at half-maximal effect
Pf growth 96h: inhibits malaria parasite growth, 96 h | Potency, µM (doses to about 28.7 µM), for the others: at the top dose activity change, negative = inhibition, hits mostly inhibitors | 320,000 tested, 6.9% active | AID 504834 | P. falciparum luciferase reporter growth, 96 h; also: potency is read from the fitted curve at half-maximal effect
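Compounds incubated with erythrocytes infected by luciferase-expressing P. falciparum (2% hematocrit, 0.05% parasitemia final) for 96 hours, 37 C in 5% CO2. Growth inhibition scored as decreased luciferase luminescence.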
HCMV antiviral: inhibitors of human cytomegalovirus | HFF cells, HCMV-luciferase reporter, 72 h; hits give low values | activity change, negative = inhibition, % at 57.5 µM | 410,000 tested, 4.5% active | AID 1259415; in the data active = activity change below about -60%; inconclusive = no clear call, values can overlap the other calls; inactive = above about -39%
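HFF cells seeded 16 h at 37C, treated with compounds, infected with luciferase-reporter HCMV at MOI 1 PFU/cell; luciferase read at 72 h post infection, normalized to buffer-only and Salinomycin controls.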
Numbers without * were called inactive; ? = inconclusive; / = no result shown; ! = not confirmed by another sample; [ ] = dose if it differs, or a comment. A selection: hits, their analogues and other compounds. The true share with any hit is near 14%. Unless noted, calls follow the shape of the dose curve; as a rule, active = well fitted inhibition curve with a large enough effect; inconclusive = small, poorly fitted or top-dose-only effect, or another doubt; inactive = no such curve, though single readings can be large or run the other way. % is scaled to controls: 0 for no effect and ±100 for the full control effect.

SMILES	Pf growth 48h	Lassa entry inh	HCV inh	Marburg entry inh	Pf growth 96h	HCMV antiviral
CCOC(=O)c1cccc(NC(=O)c2ccc(NC(=O)C3CCCO3)cc2)c1 (stereo unspecified)	?	-2%[46.1 µM]	-25%	?	7.4µM*	25
COc1ccc(C(=O)N/C(=C\c2ccco2)C(=O)NCc2cccnc2)cc1	33%	4%	23%	13%	1.2µM*	/
CCOC(=O)c1c(S(=O)(=O)N2CCCC(C(=O)N3CCN(c4ccc(F)cc4)CC3)C2)c(C)n(C)c1C (stereo unspecified)	/	23%[46.1 µM]	/	/	/	5
CCOC(=O)OC[C@H]1O[C@H](c2ccc(C(C)=O)cc2)C=C[C@H]1Oc1ccc(-c2ccccc2)cc1	/	?	/	3%[14.2 µM]	/	/
O=C(/C=C/c1ccncc1)c1cc(Cl)ccc1O	?	-23%[46.1 µM]	10%	-2%[46.1 µM]	9.3µM*	?
Cn1ncc(Cl)c1C(=O)NNC(=O)Nc1cccc2ccccc12	4%	-4%[46.1 µM]	-8%	1%[46.1 µM]	?	?
CC(C)CN1CCC(=O)N([C@H](COc2ccccc2)Cc2ccccc2)CC1	?	/	10%	/	12µM*	-9
O=C(CC(C(=O)O)c1ccc(Cl)cc1)c1ccccc1 (stereo unspecified)	42%	14%[46.1 µM]	14%	2%[46.1 µM]	-1%	31
CC(C)(C)OC(=O)[C@H](Cc1ccccc1)NC(=O)c1nc[nH]c1C(=O)NCc1ccccc1	-1%	/	-3%	/	1%	-17
O=[N+]([O-])c1cccc(S(=O)(=O)Nc2ccc3cn[nH]c3c2)c1	/	4%	13%	?	/	8
CNC(=S)N(Cc1ccco1)Cc1cc2cc(OC)ccc2[nH]c1=O	2.6µM*	-13%	-30%	-24%[46.1 µM]	293%	105
CCCCCCCCN	/	/	/	/	/	-12
O=C(COc1ccc(S(=O)(=O)N2CCCCC2)cc1)Nc1ccccc1F	12µM*	9%[46.1 µM]	-8%	-1%[46.1 µM]	9%	15
CCCOc1ccc(NC(=O)C(=O)NCCCN2CCOCC2)cc1	/	20%[46.1 µM]	/	-8%[46.1 µM]	/	-22
Cc1ccc(NC(=O)CN2CCN(C(=O)c3ccco3)CC2)cc1	8%	4%[46.1 µM]	21%	?	-9%	-35
COc1ccc2cc(CCNC(=O)c3ccc(S(=O)(=O)N4CCCC4)cc3)c(=O)[nH]c2c1	13µM*	-18%	/	-4%	5.9µM*	-28
O=C(Nc1nc2cc3c(cc2s1)OCCO3)C1CCCCC1	-35%	10µM*	?	?	-10%	1
COc1ccc(S(=O)(=O)N2CCCCC2)cc1NC(=O)CCOc1cc(C)ccc1C	?	/	?	/	12µM*	0
CN(C(=O)COC(=O)C1=COCCO1)c1c(N)n(Cc2ccccc2)c(=O)[nH]c1=O	-15%	10%	20%	1%	4%	7
O=C(Cc1ccc(S(=O)(=O)N2CCOCC2)s1)NC1CCCCC1	?	18%	14%	?	?	-2
CCCC(=O)Nc1nnc(S(=O)(=O)N(C)Cc2ccc(Cl)cc2)s1	/	7%[46.1 µM]	/	/	/	0
S=C1NC[C@H](c2ccccc2)N1CC1CCCCC1	?	/	?	/	8.3µM*	?
CCN(CC)S(=O)(=O)c1cc(NC(=O)C(=O)c2c(-c3ccccc3)cc3ccccn23)ccc1C	/	?	13µM*	?	12µM*	-97*
FC(F)C(F)(F)Oc1cccc(Nc2nccn3c(-c4cccc5cccnc45)cnc23)c1	/	/	/	/	/	-11
Cc1c(Cc2ccc3c(c2)OCO3)sc(NC(=O)C(C)(C)C)c1C#N	?	/	11µM*	/	?	-33
SMILES	Pf growth 48h	Lassa entry inh	HCV inh	Marburg entry inh	Pf growth 96h	HCMV antiviral
CCOc1ccc(NC(=O)[C@@H]2CCCN2C(=O)c2cccs2)cc1S(=O)(=O)N1CCCCC1	?	7%	1%	5%	9.3µM*	0
Cc1noc(C)c1C(=O)N1CCC2(CC1)Oc1ccc(F)cc1C(=O)C21CC(c2ccc(Cl)cc2)=NO1 (stereo unspecified)	12µM*	/	-10%	/	?	25
COc1ccc(NC(=O)c2ccc(=O)[nH]c2)cc1S(=O)(=O)N1CCCCC1	2%	-14%	4%	32%	-8%	21
CC(C)n1nccc1N(Cc1ccc(Br)cc1)S(=O)(=O)c1ccccc1	13µM*	?	-15%	?	5.2µM*	-14
COc1ccc(-c2nc3c(c(=O)[nH]c(=O)n3Cc3ccccc3)n2Cc2ccccc2)cc1	?	?	13µM*	?	/	?
Cn1ccc2c(-c3ccc(F)cc3)cc3c(c21)C1CCC3O1 (stereo unspecified)	/	1%[46.1 µM]	/	/	/	/
O=C(Nc1ccc(F)c(F)c1)c1ccc2c(c1)OCO2	168%	-2%	-13%	-11%	2.3µM*	13
Cc1cc(C)n(CCC(=O)Nc2ccc(Cl)cc2)n1	/	-1%[46.1 µM]	/	/	/	-20
N#C/C(=N\Nc1cccc(C(F)(F)F)c1)C(=O)c1ccsc1	142%	/	?	/	-4%	-97*
COc1ccc(OC)c(-n2c(=O)c3ccccc3c3ccccc3c2=O)c1	5%	-4%	32%	-5%	-18%	9
O=C(Nc1ccc2nc(-c3cccs3)c(-c3cccs3)nc2c1)NC1CC1	/	-22%	25µM*	-22%	9.3µM*	-38
COc1cccc(CCNC(=O)c2c(O)nc3cc(C)ccn3c2=O)c1	/	/	/	-5%[46.1 µM]	/	8
CCC(=O)N1CCc2cc(S(=O)(=O)NCCC(=O)Nc3ccc(OC)c(OC)c3)ccc21	/	22%[46.1 µM]	/	1%[46.1 µM]	/	14
Cc1ccnc(N2CCCC(C(=O)NCc3cccs3)C2)n1 (stereo unspecified)	-9%	11%	3%	12%	9.3µM*	11
CCCCCn1c(CN2CCN(c3cc(Cl)ccc3C)CC2)nc2c1c(=O)[nH]c(=O)n2C	?	?	?	16µM*	84%	?
CC1Cc2ccccc2N1CC(=O)Nc1ccc(N2CCOCC2)cc1 (stereo unspecified)	-13%	9%[46.1 µM]	-6%	?	-13%	2

Bioassay records (PubChem)
